Hits are enriched below; roughly 1.5% of the tested compounds scored in any of these assays.
IDE inh – inhibitors of human insulin-degrading enzyme in cells | 320,000 tested, 0.41% active | inhibition, % at 5.59 µM | P14735 | AID 434962 | HEK cells, FAbetaB cleavage, fluorescence polarization;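 active means percent inhibition above the average of all tested compounds plus 3 SD, set per screening campaign, cut at about 16% in these data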;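 further: IDE supplied by intact live HEK cells; FP after avidin binding of uncleaved biotin substrate so inhibition keeps polarization high; 0% = DMSO wells and 100% = 60 µM reference IDE inhibitor Ii1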
Target sequence (P14735 whole entry, looked up): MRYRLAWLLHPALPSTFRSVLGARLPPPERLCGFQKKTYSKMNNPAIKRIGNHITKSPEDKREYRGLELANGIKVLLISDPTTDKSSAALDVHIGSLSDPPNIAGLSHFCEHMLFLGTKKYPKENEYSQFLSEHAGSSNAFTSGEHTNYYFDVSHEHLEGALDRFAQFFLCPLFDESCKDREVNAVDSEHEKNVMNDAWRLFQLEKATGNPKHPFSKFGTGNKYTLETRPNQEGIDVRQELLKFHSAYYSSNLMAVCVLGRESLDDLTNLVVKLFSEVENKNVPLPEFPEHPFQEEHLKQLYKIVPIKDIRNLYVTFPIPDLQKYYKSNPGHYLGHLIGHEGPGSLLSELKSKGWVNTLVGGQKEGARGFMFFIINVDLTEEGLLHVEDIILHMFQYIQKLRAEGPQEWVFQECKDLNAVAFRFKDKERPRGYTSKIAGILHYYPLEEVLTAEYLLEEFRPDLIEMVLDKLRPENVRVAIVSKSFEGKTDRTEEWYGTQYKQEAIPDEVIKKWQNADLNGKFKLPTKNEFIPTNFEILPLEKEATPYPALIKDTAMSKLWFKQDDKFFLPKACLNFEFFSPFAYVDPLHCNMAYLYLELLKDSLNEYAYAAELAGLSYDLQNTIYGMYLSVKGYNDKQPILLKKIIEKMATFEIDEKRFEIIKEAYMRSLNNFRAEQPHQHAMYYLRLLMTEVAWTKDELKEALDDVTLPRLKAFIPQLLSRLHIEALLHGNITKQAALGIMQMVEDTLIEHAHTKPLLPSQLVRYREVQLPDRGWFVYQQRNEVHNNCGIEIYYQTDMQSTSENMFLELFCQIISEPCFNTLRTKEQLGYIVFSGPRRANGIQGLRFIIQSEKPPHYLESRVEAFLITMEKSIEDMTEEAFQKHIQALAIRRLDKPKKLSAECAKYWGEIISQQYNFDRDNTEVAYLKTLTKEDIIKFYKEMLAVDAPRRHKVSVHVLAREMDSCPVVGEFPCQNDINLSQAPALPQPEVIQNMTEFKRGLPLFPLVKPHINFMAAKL
RTF Ca sens act – cardiac RTF calcium sensitization; P19429+P45379; IANBD-labeled TnC RTF fluorescence at EC20 calcium; 0% EC20 calcium, 100% full calcium; activation, % at 7.2 µM; 340,000 tested, 0.24% active;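 active means activation above the mean over all tested compounds plus 3 SD, cut at about 30% in these data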;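 further: rise in fluorescence read as greater calcium sensitivity of cardiac thin filaments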
TPT1 inh – inhibitors of Candida albicans tRNA 2'-phosphotransferase TPT1; recombinant caTPT1, FP RNA substrate dephosphorylation; inhibition, % at 5 µM; 300,000 tested, 0.81% active;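 active means inhibition above the mean of all tested compounds plus 3 SD, set per screening campaign, cut at about 24% in these data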;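 further: plate controls were DMSO alone for no effect and ferristatin control at 100 nM for full effect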
CRFR2-BP ag – agonists of human CRF-binding protein/CRF-R2 receptor complex; HEK293 CRF-R2/CRF-BP, calcium dye fluorescence (FLIPR); percent of saturating CRF peptide response; activation, % at 13.2 µM; 350,000 tested, 0.46% active; AID 588473;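 active means activation of at least 50%, plus an integration ratio under a set limit after plate pattern correction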;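 further: plate controls were neutral control wells without compound for no effect and CRF at EC100 for full effect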
IDE cell activ – boosts human insulin-degrading enzyme activity in HEK cells | FAbeta-B cleavage, fluorescence polarization; 0% vehicle, 100% cell-free pure enzyme wells | activation, % at 5.96 µM | 340,000 tested, 0.073% active;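 active means activation above the mean of all tested compounds plus 3 SD, set per screening campaign, cut at about 17% in these data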
Cardiac RTF inh – cardiac RTF calcium desensitization; P19429+P45379; IANBD-labeled cardiac RTF, Ca2+ fluorescence; inhibition, % at 7.15 µM; 340,000 tested, 0.12% active; AID 493244;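 active means inhibition above the mean inhibition of all tested compounds plus 3 SD, cut at about 17% in these data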;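 further: assay run at fixed EC70 calcium of 1.6 mM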
IDE cell inh cf – confirmation of human insulin-degrading enzyme inhibitors in cells | shares compounds with IDE inh | inhibition, % at 5.59 µM | HEK cells, FAbetaB cleavage, fluorescence polarization | 1,200 tested, 51% active;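 active means mean inhibition across triplicate wells above the cutoff set by the earlier primary insulin-degrading enzyme screen, cut at about 16% in these data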;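 further: 0% = DMSO wells and 100% = 60 µM reference IDE inhibitor Ii1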
HEK293 tox – HEK cell cytotoxicity, counter-screen for IDE inhibitors; inhibition, % at 5.59 µM; 1,200 tested, 28% active; HEK293 cytotoxicity, ATP luminescence; shares compounds with IDE inh; AID 449730; in the data active means inhibition above about 22%;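 further: 0% = vehicle wells and 100% = reference cytotoxic drug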
FP fluor counter – fluorescent artifact in IDE inhibitor FP assay; AID 588718; 30 tested, under 10 active; shares compounds with IDE inh; FP counterscreen for fluorescent artifacts, IDE probe project; IC50, µM; call rule not given here
An asterisk follows results filed as active; i = inactive; · = no result given.

SMILES	IDE inh	RTF Ca sens act	TPT1 inh	CRFR2-BP ag	IDE cell activ	Cardiac RTF inh	IDE cell inh cf	HEK293 tox	others
Cc1cccc(-c2nnc(SCc3nc4ccccc4[nH]3)n2Cc2ccco2)c1	37*	1	3	-2	-20	5	31*	21	FP fluor counter=>55
CC(=O)N1C(C)(C)CC(=NOC(=O)c2ccc(C)cc2)CC1(C)C	0	3	0	1	2	-12	·	·
N#Cc1cc2c(nc1SCC(=O)Nc1sc3c(c1C#N)CCC3)CCCC2	2	7	5	4	2	2	·	·
O=C(NCC1CCCO1)c1cccc2c1C(=O)c1ccc(N3CCC(Cc4ccccc4)CC3)cc1S2(=O)=O (stereo not given)	50*	61*	·	83*	-44	-162	83*	50*
CCC(NC(=S)NC1CCCCC1)c1ccc(C)cc1 (stereo not given)	·	2	·	·	4	-2	·	·
Cc1ccc(S(=O)(=O)N2CCCN(C(=O)c3cc4ccccc4[nH]3)CC2)cc1	16*	4	4	0	-16	7	5	9
Nc1nc(SCc2ccc(Br)cc2)c2ncn(C3OC(CO)C(O)C3O)c2n1 (stereo not given)	·	2	·	-1	2	2	·	·
O=C(Oc1ccc(F)cc1)c1cccnc1	3	0	-4	0	4	-4	·	·
CC1=CC(C)(C)Nc2ccc(OC(=O)CN3C(=O)CCC3=O)cc21	26*	-3	-5	0	-14	-4	32*	92*
CCCOc1ccc(-c2c(C(=O)N/N=C(\C)COc3ccccc3)nnn2-c2nonc2N)cc1	20*	1	0	2	-1	-9	6	3
Cc1ccc(-c2n[nH]c(=S)c3ccccc23)cc1S(=O)(=O)NCC1CCCO1 (stereo not given)	22*	-8	-5	-1	-11	-1	5	16
Cc1nnc(C)n1/N=C/c1cc2ccccc2nc1Cl	7	4	-2	0	2	0	·	·
Nc1nonc1-n1nnc(C(=O)N/N=C/c2cc(Br)ccc2O)c1CNc1ccccc1	4	-2	7	3	2	-15	·	·
Cc1ccc(-c2n[nH]c(=O)c3ccccc23)cc1S(=O)(=O)NCC1CCCO1 (stereo not given)	4	5	-1	0	-6	-8	·	·
CCCCCCc1cc2cc(/C(N)=N/NC(=O)c3ccncc3)c(=O)oc2cc1O	29*	11	·	102*	-36	-4	97*	16
CSc1nsc(SCC(=O)Nc2ccccc2C(=O)O)n1	17*	-9	-3	0	-10	-20	15	12
CCc1ccc(CN(C)C(=O)C2=CC=CN3CCS(=O)(=O)N=C23)cc1	·	3	·	1	2	-5	·	·
O=C(C1=C[C@H](c2coc3ccccc3c2=O)C[C@H](OCCCCO)O1)N1CCN(Cc2ccc3c(c2)OCO3)CC1	17*	7	-4	-4	-6	-7	2	17
CC1CCCCC1NC(=O)c1ccc(NC2=NC3CS(=O)(=O)CC3S2)cc1 (stereo not given)	4	-1	-4	2	3	-8	·	·
COc1ccc(C2CC(c3cccs3)=NN2C(=O)CSc2nc(=O)n3ccccc3n2)cc1 (stereo not given)	17*	5	-2	0	-4	-12	-1	17
COC(=O)c1ccc(C2C(C#N)=C(N)Oc3cc(O)ccc32)cc1 (stereo not given)	24*	2	23	20	0	-6	3	8
Cn1c(N/N=C/c2c[nH]c3ccccc23)nc2ccccc21	29*	-2	0	-2	-9	8	0	63*
N#CC1=C(N)Oc2ccc3ccc(O)cc3c2C1c1cccnc1 (stereo not given)	-2	-3	8	0	5	-6	·	·
COc1cccc(C(=O)Nc2nc(-c3ccncc3)cs2)c1	26*	1	0	-1	-12	-14	12	11
OCCNC(=S)Nc1cccc(Cl)c1Cl	3	9	2	-1	0	-9	·	·
SMILES	IDE inh	RTF Ca sens act	TPT1 inh	CRFR2-BP ag	IDE cell activ	Cardiac RTF inh	IDE cell inh cf	HEK293 tox	others
C[C@H](O)CNC(=O)c1[nH]cnc1C(=O)Nc1cccc(Cl)c1	·	·	·	-1	·	·	·	·
COc1cc([N+](=O)[O-])c2ncsc2c1	-2	0	-1	-1	1	0	·	·
COc1ccc(Cl)cc1NC(=O)CN(C)C(=O)Cc1ccc2c(c1)CCC2	18*	-4	1	-1	-8	4	19*	13
Cc1ccc2[nH]c3c(NCCCN4CCCC4=O)ncnc3c2c1	18*	-2	3	-2	-8	1	6	7
COc1ccccc1-c1ccc([C@@H]2C[C@H]3[C@H](CON3C)CN2C(=O)c2ccco2)cc1	·	·	·	-2	·	·	·	·
CCOC(=O)c1csc(NC(=O)C2=COCCO2)n1	-1	-5	1	1	2	-6	·	·
O=C(CSc1nnc(-c2cccnc2)n1Cc1ccco1)c1ccc2ccccc2c1	10	4	9	-2	-4	-1	·	·
COc1ccc(CNC(=O)N2CCN(c3cccc(C)c3C)CC2)cc1OC	17*	-2	-3	-2	-1	5	6	13
C/C(=N/NC(=O)CN1CCN(Cc2ccccc2Cl)CC1)c1cccnc1	23*	2	-3	0	-7	3	9	12
O=C(N/N=C/c1sc(=O)n(-c2ccccc2)c1Cl)c1ccccc1	5	3	23	-1	-4	-7	·	·
CCOC(=O)c1c(C)n(-c2ccc(C)cc2)c2ccc(OCC(O)CNCC3CCCO3)cc12 (stereo not given)	17*	0	-4	-1	-10	4	7	13
O=C(O)CC12CC3CC(C1)CC(n1ncc(NCc4ccccc4Cl)c(Cl)c1=O)(C3)C2	39*	0	2	3	-36	5	20*	9
COC(=O)c1ccc(C2C(C#N)=C(N)Oc3cc(N)ccc32)cc1 (stereo not given)	0	-2	7	4	3	-7	·	·
CCC(=O)NC(c1ccc(C)cc1)c1cc([N+](=O)[O-])c2cccnc2c1O (stereo not given)	33*	1	-1	-3	6	2	1	39*
COc1ccccc1CCNC(=O)C(=O)NCCC1CCCCN1S(=O)(=O)c1ccccc1 (stereo not given)	16*	-5	0	-1	-12	-9	2	21
